{"source": "PubChem BioAssay (NCATS)", "key": {"[1]": {"experiment": "Validation of Assay for Modulators of Lamin A Splicing (AID 1459; active = well fitted curve in the direction sought with a large enough effect in the signal ratio; the % refers to the signal ratio;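 as to all read-outs here: 0% is about no effect; ratio rise marks activators and ratio drop marks inhibitors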)", "procedure,_shortened": "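Splicing correction is reported by an EGFP-containing lamin A minigene in stably transfected S3 HeLa cells, while DsRed2 controls for viability and nonspecific signal. Cells are exposed to compounds for 48 hrs before the GFP over RFP ratio is taken.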"}, "[2]": {"target": "ATP-dependent DNA helicase Q1 (Homo sapiens) (UniProt P46063)", "sequence (P46063 whole entry, looked up)": "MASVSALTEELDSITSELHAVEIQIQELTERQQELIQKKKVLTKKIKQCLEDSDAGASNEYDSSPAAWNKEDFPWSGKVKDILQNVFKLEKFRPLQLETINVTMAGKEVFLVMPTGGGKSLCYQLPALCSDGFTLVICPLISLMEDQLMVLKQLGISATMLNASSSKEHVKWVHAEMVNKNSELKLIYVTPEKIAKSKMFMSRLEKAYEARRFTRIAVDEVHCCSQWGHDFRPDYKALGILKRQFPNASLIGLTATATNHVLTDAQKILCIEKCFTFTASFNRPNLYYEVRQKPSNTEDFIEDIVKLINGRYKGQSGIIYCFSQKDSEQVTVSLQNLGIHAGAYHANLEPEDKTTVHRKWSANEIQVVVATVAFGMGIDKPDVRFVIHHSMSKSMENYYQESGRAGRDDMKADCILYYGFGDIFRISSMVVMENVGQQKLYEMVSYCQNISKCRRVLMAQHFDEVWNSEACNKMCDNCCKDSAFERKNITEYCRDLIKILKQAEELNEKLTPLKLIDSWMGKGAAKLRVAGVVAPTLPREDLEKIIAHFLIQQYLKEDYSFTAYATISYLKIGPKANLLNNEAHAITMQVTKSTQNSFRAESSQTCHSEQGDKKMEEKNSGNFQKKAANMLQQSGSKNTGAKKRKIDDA", "experiment": "qHTS Validation Assay for Inhibitors of RecQ-Like Dna Helicase 1 (RECQ1) (AID 2353);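 as to all read-outs here: plate controls were DMSO vehicle for no effect and enzyme-free control for full effect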", "procedure,_shortened": "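50 nM RECQ1T1 preincubated 15 min with compound in Tris pH 8.0 buffer with MgCl2, DTT, Tween-20 and 2.5 ug/ml poly(dI-dC); started with 200 nM TAMRA/BHQ-2 forked duplex and 2 mM ATP. Unwinding read as fluorescence (525/598 nm), two reads 2 h apart.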"}, "[3]": {"target": "Galactokinase (Homo sapiens) (UniProt P51570)", "sequence (P51570 whole entry, looked up)": "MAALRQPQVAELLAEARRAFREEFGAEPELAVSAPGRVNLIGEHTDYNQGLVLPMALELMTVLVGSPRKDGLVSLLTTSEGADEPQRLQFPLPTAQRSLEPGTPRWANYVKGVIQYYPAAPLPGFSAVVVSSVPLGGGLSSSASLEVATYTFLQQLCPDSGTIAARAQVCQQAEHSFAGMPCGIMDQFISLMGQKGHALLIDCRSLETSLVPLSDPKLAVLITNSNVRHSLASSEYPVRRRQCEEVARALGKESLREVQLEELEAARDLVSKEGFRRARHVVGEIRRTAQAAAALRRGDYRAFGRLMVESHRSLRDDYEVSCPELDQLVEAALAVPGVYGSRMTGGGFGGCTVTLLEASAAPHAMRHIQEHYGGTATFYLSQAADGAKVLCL", "experiment": "qHTS Validation Assay for Inhibitors of Human Galactokinase (GALK) (AID 493189); as to all read-outs here: 0% is about no effect", "procedure,_shortened": "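Compounds were pin-transferred into ATP buffer, then GALK-galactose mix was added (final 5 nM enzyme, 100 uM galactose, 35 uM ATP). After 1 h at room temperature, remaining ATP was measured luminescently.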"}, "[4]": {"experiment": "qHTS Assay for Lipid Storage Modulators (AID 1519; calls by dose curve; as to activity change, negative = inhibition: % is scaled to controls: 0 for no effect and ±100 for the full control effect)", "conditions": "Drosophila S3 cells, BODIPY lipid droplet/cell ratio, laser cytometry, cells loaded with oleic acid; for activity change, negative = inhibition: at 57.5 µM (top of the series)", "procedure,_shortened": "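Cells seeded at 5,000 per well were treated with compounds over a concentration series and loaded with oleic acid (400 uM, as added). Lipid droplet fluorescence (488 nm excitation, 500-530 nm channel) was read by laser-scanning cytometry and normalized to 20 uM Triacsin C.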"}, "[5]": {"conditions": "measured here: cell count channel max response"}, "[6]": {"conditions": "measured here: lipid channel max response"}}, "note": "Results filed as inconclusive are left out. The source made the active and inactive calls. Unless noted, calls follow the shape of the dose curve; as a rule, active = well fitted curve in the direction sought with a large enough effect; inconclusive = small, poorly fitted or top-dose-only effect, or another doubt; inactive = no such curve, though single readings can be large; an effect the other way counts as inactive or inconclusive."}
{"smiles": "Nc1ncnc2c1ncn2[C@@H]1O[C@H](COP(=O)(O)CP(=O)(O)OP(=O)(O)O)[C@H](O)[C@H]1O", "values": [{"measurement": "outcome", "setting": "[1]", "value": "inactive"}, {"measurement": "outcome", "setting": "[2]", "value": "inactive"}, {"measurement": "outcome", "setting": "[3]", "value": "inactive"}]}
{"smiles": "C=CCN1CC[C@@]2(C)c3cc(O)ccc3CC1[C@@H]2C", "values": [{"measurement": "outcome", "setting": "[1]", "value": "inactive"}, {"measurement": "activity change, negative = inhibition", "setting": "[4]", "value": "-0.315% (inactive)"}, {"measurement": "max response", "setting": "[4]; [5]", "value": 26.7, "unit": "%"}, {"measurement": "max response", "setting": "[4]; [6]", "value": 28.1, "unit": "%"}, {"measurement": "outcome", "setting": "[2]", "value": "inactive"}, {"measurement": "outcome", "setting": "[3]", "value": "inactive"}]}
{"smiles": "C[C@H]1C2Cc3ccc(O)cc3[C@]1(C)CCN2CC1CC1", "values": [{"measurement": "outcome", "setting": "[1]", "value": "inactive"}, {"measurement": "outcome", "setting": "[2]", "value": "inactive"}, {"measurement": "outcome", "setting": "[3]", "value": "inactive"}]}
{"smiles": "NCC#Cc1ccccc1", "values": [{"measurement": "outcome", "setting": "[1]", "value": "inactive"}, {"measurement": "activity change, negative = inhibition", "setting": "[4]", "value": "-4.59% (inactive)"}, {"measurement": "max response", "setting": "[4]; [5]", "value": -80.1, "unit": "%"}, {"measurement": "max response", "setting": "[4]; [6]", "value": -81.6, "unit": "%"}, {"measurement": "outcome", "setting": "[2]", "value": "inactive"}, {"measurement": "outcome", "setting": "[3]", "value": "inactive"}]}
{"smiles": "COc1cc(C=C(C#N)C#N)cc(O)c1O", "values": [{"measurement": "outcome", "setting": "[1]", "value": "inactive"}, {"measurement": "activity change, negative = inhibition", "setting": "[4]", "value": "-2.14% (inactive)"}, {"measurement": "max response", "setting": "[4]; [5]", "value": 23.5, "unit": "%"}, {"measurement": "max response", "setting": "[4]; [6]", "value": 22.3, "unit": "%"}, {"measurement": "outcome", "setting": "[2]", "value": "inactive"}, {"measurement": "outcome", "setting": "[3]", "value": "inactive"}]}
{"smiles": "CN1C[C@@H](CS(=O)(=O)N(C)C)C[C@@H]2c3cccc4c3c(cn4C)C[C@H]21", "values": [{"measurement": "outcome", "setting": "[1]", "value": "inactive"}, {"measurement": "outcome", "setting": "[2]", "value": "inactive"}, {"measurement": "outcome", "setting": "[3]", "value": "inactive"}]}
{"smiles": "CC(C)(O)C1C2OC(=O)C1[C@]1(O)C[C@H]3O[C@]34C(=O)O[C@H]2[C@]14C", "note": "(some centres not stated) (tested in a mixture with another compound)", "values": [{"measurement": "outcome", "setting": "[1]", "value": "inactive"}, {"measurement": "outcome", "setting": "[2]", "value": "inactive"}, {"measurement": "outcome", "setting": "[3]", "value": "inactive"}]}
{"smiles": "CC1Cc2cc3c(cc2C(c2ccc(N)cc2)=NN1)OCO3", "note": "(configuration not stated)", "values": [{"measurement": "outcome", "setting": "[1]", "value": "inactive"}, {"measurement": "activity change, negative = inhibition", "setting": "[4]", "value": "1.87% (inactive)"}, {"measurement": "max response", "setting": "[4]; [5]", "value": 56.1, "unit": "%"}, {"measurement": "max response", "setting": "[4]; [6]", "value": 60.1, "unit": "%"}, {"measurement": "outcome", "setting": "[2]", "value": "inactive"}, {"measurement": "outcome", "setting": "[3]", "value": "inactive"}]}
{"smiles": "CCCN1CCCC(c2cccc(O)c2)C1", "note": "(configuration not stated)", "values": [{"measurement": "outcome", "setting": "[1]", "value": "inactive"}, {"measurement": "outcome", "setting": "[2]", "value": "inactive"}, {"measurement": "outcome", "setting": "[3]", "value": "inactive"}]}
{"smiles": "NC(Cn1ccc(=O)[nH]c1=O)C(=O)O", "note": "(configuration not stated)", "values": [{"measurement": "outcome", "setting": "[1]", "value": "inactive"}, {"measurement": "activity change, negative = inhibition", "setting": "[4]", "value": "-1.49% (inactive)"}, {"measurement": "max response", "setting": "[4]; [5]", "value": -18.2, "unit": "%"}, {"measurement": "max response", "setting": "[4]; [6]", "value": -23.6, "unit": "%"}, {"measurement": "outcome", "setting": "[2]", "value": "inactive"}, {"measurement": "outcome", "setting": "[3]", "value": "inactive"}]}
{"smiles": "COc1cc(C[C@@H](C)N)c(OC)cc1I", "values": [{"measurement": "outcome", "setting": "[1]", "value": "inactive"}, {"measurement": "outcome", "setting": "[2]", "value": "inactive"}, {"measurement": "outcome", "setting": "[3]", "value": "inactive"}]}
{"smiles": "CCN1C[C@]2(C)CC[C@H](O)[C@@]34[C@@H]5C[C@@H]6[C@@H](OC)C[C@@](O)(C5[C@H]6O)[C@@H](C[C@@H]23)[C@@H]14", "values": [{"measurement": "outcome", "setting": "[1]", "value": "inactive"}, {"measurement": "activity change, negative = inhibition", "setting": "[4]", "value": "1.56% (inactive)"}, {"measurement": "max response", "setting": "[4]; [5]", "value": -17.1, "unit": "%"}, {"measurement": "max response", "setting": "[4]; [6]", "value": -16.8, "unit": "%"}, {"measurement": "outcome", "setting": "[2]", "value": "inactive"}, {"measurement": "outcome", "setting": "[3]", "value": "inactive"}]}
{"smiles": "C[C@H]1OC[C@@H](C[N+](C)(C)C)O1", "values": [{"measurement": "outcome", "setting": "[1]", "value": "inactive"}, {"measurement": "outcome", "setting": "[2]", "value": "inactive"}, {"measurement": "outcome", "setting": "[3]", "value": "inactive"}]}
{"smiles": "N#CC(=Cc1ccc(O)c(O)c1)C(N)=S", "values": [{"measurement": "outcome", "setting": "[1]", "value": "inactive"}, {"measurement": "outcome", "setting": "[2]", "value": "inactive"}, {"measurement": "outcome", "setting": "[3]", "value": "inactive"}]}
{"smiles": "Oc1ccc2c3c1O[C@H]1[C@@H](O)CC[C@@]4(O)C(C2)N(CC2CCC2)CCC314", "note": "(some centres not stated)", "values": [{"measurement": "outcome", "setting": "[1]", "value": "inactive"}, {"measurement": "outcome", "setting": "[2]", "value": "inactive"}, {"measurement": "outcome", "setting": "[3]", "value": "inactive"}]}
{"smiles": "CCCN1CCC[C@@H](c2cccc(C#N)c2)C1", "values": [{"measurement": "outcome", "setting": "[1]", "value": "inactive"}, {"measurement": "outcome", "setting": "[2]", "value": "inactive"}, {"measurement": "outcome", "setting": "[3]", "value": "inactive"}]}
{"smiles": "CCCN1CCC[C@@H]2Cc3n[nH]cc3C[C@H]21", "values": [{"measurement": "outcome", "setting": "[1]", "value": "inactive"}, {"measurement": "activity change, negative = inhibition", "setting": "[4]", "value": "3.49% (inactive)"}, {"measurement": "max response", "setting": "[4]; [5]", "value": 9.58, "unit": "%"}, {"measurement": "max response", "setting": "[4]; [6]", "value": 14.1, "unit": "%"}, {"measurement": "outcome", "setting": "[2]", "value": "inactive"}, {"measurement": "outcome", "setting": "[3]", "value": "inactive"}]}
{"smiles": "CCN(CC)C(=O)N[C@@H]1C[C@@H]2c3cccc4[nH]cc(c34)C[C@H]2N(C)C1", "values": [{"measurement": "outcome", "setting": "[1]", "value": "inactive"}, {"measurement": "activity change, negative = inhibition", "setting": "[4]", "value": "-3.98% (inactive)"}, {"measurement": "max response", "setting": "[4]; [5]", "value": 28.2, "unit": "%"}, {"measurement": "max response", "setting": "[4]; [6]", "value": 24, "unit": "%"}, {"measurement": "outcome", "setting": "[2]", "value": "inactive"}, {"measurement": "outcome", "setting": "[3]", "value": "inactive"}]}
{"smiles": "CCCC[N+]1(C)C2CC(OC(=O)C(CO)c3ccccc3)CC1C1OC12", "note": "(configuration not stated)", "values": [{"measurement": "outcome", "setting": "[1]", "value": "inactive"}, {"measurement": "activity change, negative = inhibition", "setting": "[4]", "value": "-1.49% (inactive)"}, {"measurement": "max response", "setting": "[4]; [5]", "value": 13.3, "unit": "%"}, {"measurement": "max response", "setting": "[4]; [6]", "value": 13.7, "unit": "%"}, {"measurement": "outcome", "setting": "[2]", "value": "inactive"}, {"measurement": "outcome", "setting": "[3]", "value": "inactive"}]}
{"smiles": "C[C@]12CC[C@H]3[C@@H](CCC4C[C@H](O)CC[C@@]43C)[C@@H]1CC[C@@H]2O", "note": "(some centres not stated)", "values": [{"measurement": "outcome", "setting": "[1]", "value": "inactive"}, {"measurement": "outcome", "setting": "[2]", "value": "inactive"}, {"measurement": "outcome", "setting": "[3]", "value": "inactive"}]}
{"smiles": "CC[C@@H](CO)NC(=O)[C@H]1C=C2c3cccc4c3c(cn4C)C[C@H]2N(C)C1", "values": [{"measurement": "outcome", "setting": "[1]", "value": "inactive"}, {"measurement": "activity change, negative = inhibition", "setting": "[4]", "value": "2.02% (inactive)"}, {"measurement": "max response", "setting": "[4]; [5]", "value": 18.8, "unit": "%"}, {"measurement": "max response", "setting": "[4]; [6]", "value": 22.3, "unit": "%"}, {"measurement": "outcome", "setting": "[2]", "value": "inactive"}, {"measurement": "outcome", "setting": "[3]", "value": "inactive"}]}
{"smiles": "CN1CCC23CCCC[C@H]2C1Cc1ccc(O)cc13", "note": "(some centres not stated)", "values": [{"measurement": "outcome", "setting": "[1]", "value": "inactive"}, {"measurement": "activity change, negative = inhibition", "setting": "[4]", "value": "0.333% (inactive)"}, {"measurement": "max response", "setting": "[4]; [5]", "value": 15.7, "unit": "%"}, {"measurement": "max response", "setting": "[4]; [6]", "value": 15.2, "unit": "%"}, {"measurement": "outcome", "setting": "[2]", "value": "inactive"}, {"measurement": "outcome", "setting": "[3]", "value": "inactive"}]}
{"smiles": "CCCCN1C2CCC1CC(OC(c1ccc(F)cc1)c1ccc(F)cc1)C2", "note": "(configuration not stated)", "values": [{"measurement": "outcome", "setting": "[1]", "value": "inactive"}, {"measurement": "outcome", "setting": "[2]", "value": "inactive"}, {"measurement": "outcome", "setting": "[3]", "value": "inactive"}]}
